Here are results for 22 compounds from PubChem BioAssay (NCATS).

The target in test [1] is Cytochrome P450 3A4 (Homo sapiens) (UniProt P08684). Put plainly: qHTS Assay for Inhibitors and Substrates of Cytochrome P450 3A4 (AID 884; active = well fitted curve in the direction sought with a large enough effect; an effect the other way counts as inactive or inconclusive; note: potency is the fitted concentration of half-maximal effect; nearly all actives have a fitted effect of over 50% in size). The procedure, abridged:
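20 nM human CYP3A4 with 25 uM Luciferin-PPXE (at KM) in 200 mM KPO4, preincubated 10 min with compound; NADPH regeneration started a 60 min RT reaction. Luciferin detected by luminescence, normalized to 57 uM ketoconazole as full inhibition.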
A general note: qHTS replaces the single test concentration by a dilution series.

Test [2] shares this target. Nature of the test: qHTS Assay for Activators of Cytochrome P450 3A4 (AID 885; active = well fitted curve in the direction sought with a large enough effect; an effect the other way counts as inactive or inconclusive; note: nearly all actives have a fitted effect of over 65% in size). The procedure, abridged: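 Steps: enzyme/substrate mix dispensed; compound added, 10 min RT; NADPH regeneration solution added, 60 min RT; luciferin detection buffer stops reaction; 20 min later luminescence measured.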
The target in test [3] is Androgen receptor (Homo sapiens) (UniProt P10275). Nature of the test: qHTS assay for small molecule agonists of androgen receptor signaling (AID 588515; active = well fitted curve in the direction sought with a large enough effect in the signal ratio, with a control signal flat; the % refers to the signal ratio; note: % is set by controls: 0 for no effect and ±100 for the full control effect). Particulars: AR-UAS-bla HEK293, beta-lactamase ratio, agonist 16 h; stronger effect = higher value. The procedure, abridged: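 EC50 and efficacy came from Hill fits of titrations (up to 92 uM) normalized to 30 nM R1881 as 100% and DMSO as 0%. Compound exposure was 16 h at 37 C on AR-UAS-bla HEK293 cells, with a 405/460/530 nm CCF4 fluorescence read.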

Test [4] has as its target Bile acid receptor (Homo sapiens) (UniProt Q96RI1). Nature of the test: qHTS assay for small molecule antagonists of farnesoid X receptor signaling (AID 588526). Note: % is set by controls: 0 for no effect and ±100 for the full control effect. In outline:
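Beta-lactamase reporter antagonist mode: HEK293T FXR-UAS-bla cells, titrated compound, CDCA stimulation, 16 h 37 C, CCF4 dye 2 h RT. Data normalized to CDCA 50 uM and DMSO; Hill-fit IC50.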

Test [5] has the same target. Nature of the test: qHTS assay for small molecule agonists of farnesoid X receptor signaling (AID 588527).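 Note: series mostly up to about 77 µM; 0% = vehicle basal and 100% = reference agonist.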 Particulars: HEK293T FXR-UAS-bla, beta-lactamase ratio, 16 h; activation: stronger effect = higher value. The procedure, abridged: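 Read-out: beta-lactamase reporter fluorescence with CCF4 substrate in GeneBLAzer FXR-UAS-bla HEK293T cells, after 16 h compound exposure at 37 C. Response scaled between DMSO basal (0%) and chenodeoxycholic acid at 100 uM (100%).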

Test [6] deals with Glucocorticoid receptor (Homo sapiens) (UniProt P04150). Put plainly: qHTS assay for small molecule antagonists of glucocorticoid receptor signaling (AID 588533; active = well fitted inhibition curve with a large enough effect in the signal ratio, with a control signal flat, not every such curve was filed as active; the % refers to the signal ratio;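 note: cells stimulated with 2 nM dexamethasone as agonist; % is set by controls: 0 for no effect and ±100 for the full control effect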). In outline:
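Antagonist-mode qHTS: compound titrations added to GRE-bla HeLa cells, then dexamethasone 2 nM final; 18 h, 37 C. CCF4 FRET fluorescence normalized to dexamethasone and DMSO; IC50 from Hill fit.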

Test [7] can be described thus: qHTS assay for small molecule antagonists of peroxisome proliferator-activated receptor delta signaling (AID 588535; active = well fitted inhibition curve with a large enough effect in the signal ratio, with a control signal flat, not every such curve was filed as active; the % refers to the signal ratio;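 for max response: cells co-treated with a PPAR-delta agonist as stimulator during compound exposure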). Particulars: HEK293T PPARd-UAS-bla, beta-lactamase FRET ratio, 18 h; 460 nm channel. In outline:
(§1)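 HEK293T PPAR-delta-UAS-bla cells, 4000/well, 2% charcoal/dextran FBS; 5 h 37 C; cpd titration; 18 h 37 C; CCF4 2 h RT; FI 460/530 nm; Hill fit → IC50, efficacy.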

The target of test [8] is Peroxisome proliferator-activated receptor delta (Homo sapiens) (UniProt Q03181). The description is as above. The procedure, abridged: as §1
The target of test [9] is Vitamin D3 receptor (Homo sapiens) (UniProt P11473). Put plainly: qHTS assay for small molecule agonists of vitamin D receptor signaling (AID 588543).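 Note: 0% = DMSO basal and 100% = reference agonist control.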 In outline: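 VDR-UAS-bla HEK293T cells, 2000/well, 2% charcoal-stripped FBS; compound titration 16 h at 37 C; CCF4 beta-lactamase ratio read. Normalized to 50 nM 1-alpha,25-dihydroxyvitamin D3 (100%) and DMSO; Hill fit gives EC50, efficacy.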

A short description of test [10]: qHTS assay for small molecule activators of the nuclear factor-kappa B (NF-kB) signaling pathway (AID 651749; active = well fitted activation curve with a large enough effect in the signal ratio; the % refers to the signal ratio; note: series mostly up to about 77 µM; % of control where 0% means no effect). Particulars: NF-kB-bla ME-180 cells, beta-lactamase FRET ratio, 16 h; activation: stronger effect = higher value. In outline: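 Readout: beta-lactamase reporter driven by an NF-kB response element, detected fluorescently as loss of FRET. Cells were the ME-180 line, treated 16 hr at 37C with pin-transferred compound.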

Test [11] deals with Glucocorticoid receptor (Homo sapiens) (UniProt P04150). Put plainly: qHTS assay for small molecule agonists of glucocorticoid receptor signaling (AID 588532; active = well fitted curve in the direction sought with a large enough effect in the signal ratio, with a control signal flat; the % refers to the signal ratio;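 note: 100% = dexamethasone at 0.1 µM and 0% = DMSO only wells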). Particulars: HeLa MMTV-bla, beta-lactamase ratio, agonist, 18 h; activation: stronger effect = higher value, percent of dexamethasone control, DMSO zero. The procedure, abridged:
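Quantitative HTS using CellSensor MMTV-bla HeLa cells in charcoal/dextran-treated serum; compounds tested up to 92 uM. After 18 h at 37 C, CCF4 dye reported reporter induction.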

A short description of test [12]: qHTS assay for small molecule agonists of the antioxidant response element (ARE) signaling pathway (AID 651741; active = well fitted activation curve with a large enough effect in the signal ratio; the % refers to the signal ratio; note: potency is the fitted concentration of half-maximal effect; for activation: % of control where 0% means no effect). The procedure, abridged:
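Quantitative HTS in HepG2 cells stably expressing an ARE-beta-lactamase reporter; 16 h compound exposure at 37 C, followed by 2 h room-temperature incubation with LiveBLAzer B/G FRET substrate and fluorescence measurement.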

Test [13] has as its target Androgen receptor (Homo sapiens) (UniProt P10275). Nature of the test: qHTS assay for small molecule antagonists of androgen receptor signaling (AID 588516; active = well fitted curve in the direction sought with a large enough effect in the signal ratio, with a control signal flat, not every such curve was filed as active; the % refers to the signal ratio; note: % is set by controls: 0 for no effect and ±100 for the full control effect). In outline: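 AR-UAS-bla GripTite HEK 293 cells (2000/well) treated with compound titrations plus 10 nM R1881 for 16 h at 37C. Beta-lactamase read by CCF4 FRET (460/530 nm); IC50 from Hill fits, normalized to R1881 and DMSO control wells.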

Test [14] can be described thus: qHTS assay for small molecule activators of the human pregnane X receptor (PXR) signaling pathway (AID 720659; call rule not given here; note: 0% is about no effect).

Values joined by “and” are separate entries in the source; they are usually repeats but may differ in a detail not shown here. Equal entries are not always repeated. Inconclusive results are not listed. Active and inactive are the calls of the source. Unless noted, calls come from the whole dose curve.

Androgen receptor (Homo sapiens), sequence (P10275 whole entry, looked up): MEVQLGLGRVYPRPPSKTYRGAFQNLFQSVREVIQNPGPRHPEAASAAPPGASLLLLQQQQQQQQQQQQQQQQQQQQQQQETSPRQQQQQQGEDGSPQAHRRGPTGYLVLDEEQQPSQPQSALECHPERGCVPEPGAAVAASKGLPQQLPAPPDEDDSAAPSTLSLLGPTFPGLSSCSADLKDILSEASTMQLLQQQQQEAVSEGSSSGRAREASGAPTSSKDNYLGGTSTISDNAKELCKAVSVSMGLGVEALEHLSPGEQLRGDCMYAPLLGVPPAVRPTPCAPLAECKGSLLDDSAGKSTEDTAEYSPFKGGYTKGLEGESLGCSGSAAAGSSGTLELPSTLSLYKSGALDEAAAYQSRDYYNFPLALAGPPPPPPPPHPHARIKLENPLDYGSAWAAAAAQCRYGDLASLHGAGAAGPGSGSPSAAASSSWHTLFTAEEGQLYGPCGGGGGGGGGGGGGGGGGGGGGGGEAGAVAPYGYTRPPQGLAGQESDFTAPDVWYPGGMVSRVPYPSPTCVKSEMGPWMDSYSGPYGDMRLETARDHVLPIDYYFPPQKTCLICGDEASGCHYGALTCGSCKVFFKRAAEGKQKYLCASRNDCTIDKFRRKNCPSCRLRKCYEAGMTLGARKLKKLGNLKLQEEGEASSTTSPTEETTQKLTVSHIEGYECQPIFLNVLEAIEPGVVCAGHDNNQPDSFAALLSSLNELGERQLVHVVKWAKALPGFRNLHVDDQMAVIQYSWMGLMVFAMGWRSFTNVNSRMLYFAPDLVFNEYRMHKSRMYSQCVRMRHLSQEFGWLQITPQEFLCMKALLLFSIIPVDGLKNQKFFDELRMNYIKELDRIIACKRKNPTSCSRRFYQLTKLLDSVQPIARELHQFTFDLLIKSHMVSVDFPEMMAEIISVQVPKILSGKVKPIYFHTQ
Bile acid receptor (Homo sapiens), sequence (Q96RI1 whole entry, looked up): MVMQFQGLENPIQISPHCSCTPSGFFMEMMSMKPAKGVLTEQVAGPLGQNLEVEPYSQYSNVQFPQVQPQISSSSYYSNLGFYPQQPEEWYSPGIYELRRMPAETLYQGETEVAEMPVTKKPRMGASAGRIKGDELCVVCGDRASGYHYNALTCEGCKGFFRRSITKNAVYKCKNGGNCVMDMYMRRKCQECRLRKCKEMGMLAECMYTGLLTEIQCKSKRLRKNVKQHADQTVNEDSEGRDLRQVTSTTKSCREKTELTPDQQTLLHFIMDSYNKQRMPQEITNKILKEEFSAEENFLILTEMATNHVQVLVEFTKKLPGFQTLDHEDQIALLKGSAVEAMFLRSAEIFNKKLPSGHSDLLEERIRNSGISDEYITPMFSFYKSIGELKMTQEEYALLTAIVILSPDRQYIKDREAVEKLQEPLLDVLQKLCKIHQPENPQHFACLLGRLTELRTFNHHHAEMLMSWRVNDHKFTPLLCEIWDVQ
Cytochrome P450 3A4 (Homo sapiens), sequence (P08684 whole entry, looked up): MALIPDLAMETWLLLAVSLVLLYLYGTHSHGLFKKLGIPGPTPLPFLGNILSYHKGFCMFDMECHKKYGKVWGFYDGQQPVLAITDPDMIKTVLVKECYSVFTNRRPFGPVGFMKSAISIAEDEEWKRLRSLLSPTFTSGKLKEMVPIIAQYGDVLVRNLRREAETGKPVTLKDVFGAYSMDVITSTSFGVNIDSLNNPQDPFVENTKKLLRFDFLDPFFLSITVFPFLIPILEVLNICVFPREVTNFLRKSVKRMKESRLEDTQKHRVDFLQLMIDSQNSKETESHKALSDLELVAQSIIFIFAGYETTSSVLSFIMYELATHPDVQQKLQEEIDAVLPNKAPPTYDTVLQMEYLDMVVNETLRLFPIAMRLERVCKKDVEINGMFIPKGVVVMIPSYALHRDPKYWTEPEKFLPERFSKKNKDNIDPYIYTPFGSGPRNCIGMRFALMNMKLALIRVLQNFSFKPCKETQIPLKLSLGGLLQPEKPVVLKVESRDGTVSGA
Peroxisome proliferator-activated receptor delta (Homo sapiens), sequence (Q03181 whole entry, looked up): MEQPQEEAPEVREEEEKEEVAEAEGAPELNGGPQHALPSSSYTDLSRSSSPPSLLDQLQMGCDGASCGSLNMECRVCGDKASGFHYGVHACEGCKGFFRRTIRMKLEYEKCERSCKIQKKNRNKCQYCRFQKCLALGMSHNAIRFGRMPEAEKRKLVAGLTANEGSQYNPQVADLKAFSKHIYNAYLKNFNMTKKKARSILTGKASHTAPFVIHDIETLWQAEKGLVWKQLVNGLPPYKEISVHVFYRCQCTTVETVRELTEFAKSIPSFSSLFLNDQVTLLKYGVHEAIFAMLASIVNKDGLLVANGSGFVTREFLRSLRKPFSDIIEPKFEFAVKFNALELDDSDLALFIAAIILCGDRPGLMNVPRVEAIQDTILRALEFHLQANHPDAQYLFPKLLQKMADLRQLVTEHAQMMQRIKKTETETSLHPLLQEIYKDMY
Glucocorticoid receptor (Homo sapiens), sequence (P04150 whole entry, looked up): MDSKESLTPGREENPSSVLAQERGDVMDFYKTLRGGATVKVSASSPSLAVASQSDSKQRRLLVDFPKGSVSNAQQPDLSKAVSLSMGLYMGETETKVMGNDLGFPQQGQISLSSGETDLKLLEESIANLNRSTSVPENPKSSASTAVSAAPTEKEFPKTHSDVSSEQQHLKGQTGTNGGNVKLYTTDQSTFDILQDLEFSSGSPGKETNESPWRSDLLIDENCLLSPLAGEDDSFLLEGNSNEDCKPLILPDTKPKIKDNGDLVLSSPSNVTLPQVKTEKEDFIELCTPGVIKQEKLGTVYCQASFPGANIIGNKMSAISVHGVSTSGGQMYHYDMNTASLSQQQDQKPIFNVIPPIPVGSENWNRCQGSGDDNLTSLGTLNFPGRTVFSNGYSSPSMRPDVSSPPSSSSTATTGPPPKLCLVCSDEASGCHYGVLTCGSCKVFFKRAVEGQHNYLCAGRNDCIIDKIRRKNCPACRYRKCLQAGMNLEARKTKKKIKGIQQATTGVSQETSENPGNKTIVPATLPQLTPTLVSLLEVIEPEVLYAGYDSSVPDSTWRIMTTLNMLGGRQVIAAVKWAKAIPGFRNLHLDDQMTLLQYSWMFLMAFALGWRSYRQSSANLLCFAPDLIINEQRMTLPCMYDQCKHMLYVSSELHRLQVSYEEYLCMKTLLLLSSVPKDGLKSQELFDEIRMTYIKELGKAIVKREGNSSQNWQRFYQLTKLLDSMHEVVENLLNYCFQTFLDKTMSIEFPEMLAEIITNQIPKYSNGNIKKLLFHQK
Vitamin D3 receptor (Homo sapiens), sequence (P11473 whole entry, looked up): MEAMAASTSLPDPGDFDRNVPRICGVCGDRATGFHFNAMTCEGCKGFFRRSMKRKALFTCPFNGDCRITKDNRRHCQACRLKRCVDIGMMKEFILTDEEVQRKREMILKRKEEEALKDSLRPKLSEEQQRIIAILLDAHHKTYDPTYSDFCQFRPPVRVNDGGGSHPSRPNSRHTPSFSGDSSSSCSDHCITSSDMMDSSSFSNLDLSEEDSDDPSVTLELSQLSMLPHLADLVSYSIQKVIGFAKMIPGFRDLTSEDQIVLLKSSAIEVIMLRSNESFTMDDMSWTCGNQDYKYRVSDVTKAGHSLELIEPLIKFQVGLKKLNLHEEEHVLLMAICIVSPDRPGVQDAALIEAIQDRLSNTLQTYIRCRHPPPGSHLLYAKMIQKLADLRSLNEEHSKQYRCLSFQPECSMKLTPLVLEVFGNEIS

For `C=C(CC1(CNP(=O)(c2ccccc2)c2ccccc2)CC1)c1ccccc1`, the Potency in [1] was 3.98 µM (active). Further, in test [2], the Potency entry is “inactive”.
Consider `COC(=O)[C@]1(C)C[C@H]1[C@H](NP(=O)(c1ccccc1)c1ccccc1)c1ccccc1`, for which, in [2], the Potency entry is “inactive”.
In the case of `c1cc2c(cc1[C@H]1OC[C@@H]3[C@H]1CO[C@H]3c1ccc3c(c1)OCO3)OCO2`, the Potency in [1] was 0.794 µM (active). Moreover, the Potency result in test [2] was “inactive”.
For `CCOc1nc(NC)nc(NC(=O)NS(=O)(=O)c2ccccc2C(=O)OC)n1`, the activation is -6.67% (inactive) in [3], -2.84% (inactive) in [5] and 1.48% (inactive) in test [10]. In addition, the Potency entry in test [4], in test [6] and in test [8] was “inactive” each time. In [7], the max response was 16.6%. In addition, the outcome in test [9] was inactive.
As to `Cc1ccccc1C(=O)Nc1cccc(OC(C)C)c1`, the activation is -11.5% (inactive) in test [3], 2.19% (inactive) in test [11] and 0.221% (inactive) in test [10]. Besides, the Potency result in [6], in [8] and in test [12] was “inactive” each time. Besides, the max response in test [7] was 10.6%.
For the compound `CCOP(=S)(OCC)SCC(=O)NC(C)C`, the Potency result in test [13], in [4], in test [6] and in [12] was “inactive” each time. For the same compound, the results for the activation in [5], in test [11] and in test [10] were 0.181% (inactive), 3% (inactive) and 0.608% (inactive), respectively. The outcome in [9] was inactive.
As to `CCCCC(CC)C(=O)Cl` (centres undefined), the Potency result in test [4], in test [6], in test [8] and in test [12] was “inactive” each time. For the same compound, the figures for the activation in test [5], in [11] and in test [10] were -2.28% (inactive), -0.757% (inactive) and -0.95% (inactive), respectively. The max response in [7] is 9%. Also, in test [14], the call was inactive.
Consider `COCc1cnc(C2=NC(C)(C(C)C)C(=O)N2)c(C(=O)O)c1` (centres undefined), for which the Potency result in test [13], in test [4], in test [6] and in [8] was “inactive” throughout. Further, in [7], the max response was -13.7%. Besides, the compound was classed as inactive in test [9] and in [14].
For the compound `CCOC1Oc2ccc(OS(C)(=O)=O)cc2C1(C)C` (centres undefined), the figures for the activation in test [3] and in test [10] were -8.07% (inactive) and 0.657% (inactive), respectively. Besides, the Potency result in test [13] and in test [8] was “inactive” throughout. The max response in test [7] is -8.85%. For the same compound, the call in [9] was inactive.
Regarding `Cc1cc(Cl)ccc1OCC(=O)O`, the activation in test [3] is -0.462% (inactive) and -10.2% (inactive); in test [11] it was -2.21% (inactive) and 11.1% (inactive). Further, the Potency entry in test [13] and in [6] was “inactive” throughout. For the same compound, the compound was classed as inactive in test [9] and in test [14].
On to `c1cc2c3c(cccc3c1)CC2`, for which, in [3], the activation is 5.35% (inactive). The Potency result in test [13], in test [6], in [8] and in test [12] was “inactive” each time. The max response in test [7] was -25.4%. In addition, the outcome in test [14] was inactive.
For the compound `C/C=C(\C)C(=O)O[C@H]1C[C@@H](OC(C)=O)[C@@]2(C(=O)OC)CO[C@H]3[C@@H](O)[C@@](C)([C@]45O[C@@]4(C)[C@H]4C[C@@H]5O[C@@H]5OC=C[C@@]54O)[C@H]4[C@]1(CO[C@]4(O)C(=O)OC)[C@@H]32`, the activation in [3] is 2.71% (inactive); in test [11] it was 4.96% (inactive); in [10], -1.4% (inactive). For the same compound, the Potency entry in test [13] and in test [4] was “inactive” in each case. In test [9], the call was inactive.
With `CC(Oc1cc(Cl)c(Cl)cc1Cl)C(=O)O` (centres undefined), the Potency result in [4], in [6] and in [8] was “inactive” each time. The results for the activation in test [5] and in test [11] were -3.32% (inactive) and -0.156% (inactive), respectively. The max response in test [7] is 52.3%. The call in test [9] and in test [14] was inactive.
Take `CNC(=O)Oc1cccc2c1OC(C)(C)C2O` (centres undefined): the activation in test [3] is 3.8% (inactive); in [11], 12.4% (inactive); in test [10] it was 0.725% (inactive). In addition, the Potency result in test [13], in test [4] and in test [6] was “inactive” throughout. For the same compound, the compound was classed as inactive in test [9] and in test [14]. In [12], the Potency was 54.5 µM (active).
Consider `NS(=O)(=O)C(F)(F)C(F)(F)C(F)(F)C(F)(F)C(F)(F)C(F)(F)C(F)(F)C(F)(F)F`, for which the Potency entry in [4], in [6] and in test [8] was “inactive” in each case. Moreover, the values for the activation in test [5], in [11] and in [10] were 4.62% (inactive), -2.51% (inactive) and 3.4% (inactive), respectively. The max response in test [7] came to 101%. Besides, the Potency in test [12] is 68.6 µM (active).
Consider `C=CC(=O)OCCCCCC(C)C`, for which the activation in test [3] was 3.1% (inactive); in test [5], 1.09% (inactive); in test [10], 1.07% (inactive). The Potency entry in [4], in test [8] and in test [12] was “inactive” in each case. The max response in test [7] is 38.5%. Moreover, in test [9], the call was inactive.
Take `CCOP(=S)(S)OCC`: the activation in test [3] was 24.9% (inactive). In addition, the Potency entry in test [13], in test [4], in [6], in test [8] and in test [12] was “inactive” throughout. For the same compound, in [7], the max response turned out to be 11%. The compound was called inactive in test [9] and in [14].
With `FC(F)(F)c1ccc(OCCCOc2c(Cl)cc(OCC=C(Cl)Cl)cc2Cl)nc1`, the activation was -16.8% (inactive) in [3], -2.38% (inactive) in test [5], 9.84% (inactive) in test [11] and 0.158% (inactive) in test [10]. The Potency result in test [13], in [4] and in [8] was “inactive” throughout. Further, the max response in [7] is -4.25%. Besides, the compound was classed as inactive in test [9] and in [14]. Besides, the Potency in test [12] was 54.5 µM (active).
For the compound `O=[As](O)(O)O`, the activation in test [3] was -0.986% (inactive); in [5], -0.515% (inactive); in test [11], -5.56% (inactive); in [10], -0.92% (inactive). Further, the Potency entry in test [13], in test [4], in test [6] and in [8] was “inactive” in each case. Further, in [7], the max response was found to be 6.63%. For the same compound, the result in test [14] was inactive.
Take `CC(C)(C)N(NC(=O)c1ccc(Cl)cc1)C(=O)c1ccccc1`: the activation in test [3] was 4.02% (inactive); in test [5] it was 5.56% (inactive); in [11], -0.985% (inactive). For the same compound, the Potency entry in [13], in [4], in test [6], in test [8] and in test [12] was “inactive” throughout. Besides, in [7], the max response is -27.8%.
Regarding `CCOP(=S)(OCC)Oc1cnc2ccccc2n1`, the Potency result in test [4], in test [6], in [8] and in [12] was “inactive” throughout. Also, the activation is 1.65% (inactive) in test [5], -1.45% (inactive) in test [11] and -0.487% (inactive) in [10]. Also, in [7], the max response is 6.57%.
Regarding `CCOP(=O)(OCC)SCSCC`, the activation in test [3] is 6.75% (inactive); in test [5], -0.362% (inactive); in test [10], -2% (inactive). Moreover, the Potency result in test [13], in [4], in test [6], in test [8] and in [12] was “inactive” in each case. Moreover, the max response in test [7] was -57%. Further, the compound was classed as inactive in test [9].
